Measured values published in the supplement of paper PMC6089552.
About 300 (9.4%) of roughly 3,200 compounds showed activity. Shown is part of a subset that was picked to be rich in actives. Values without a mark were called inactive.

Tested on: A673/TR/shEF
Assay: cell viability (LOESS-normalised, relative to median of negative controls) (log2 ratio); higher = more viable cells (less compound effect), active = hit call of the paper (over 3 MAD below the median)
Conditions: treatment time: 72 h
In short: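 A673/TR/shEF Ewing sarcoma cells were plated at 1,500 per well in 384-well plates and cultured with or without doxycycline, added 24 h before compounds, to induce EWS-FLI1 shRNA knockdown. Library compounds at two or more concentrations, alongside DMSO controls, were applied for three days. Cell viability was measured by CellTiter-Glo luminescence on an Envision reader. Readings were LOESS-corrected per plate, divided by the median of negative controls and log2-transformed, and hits were wells lying at least three median absolute deviations from the median of all screened wells.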

[1] = 0.25 µM, library screen: screen1, EWS-FLI1 expression: high (no doxycycline)
[2] = 0.25 µM, library screen: screen1, EWS-FLI1 expression: low (doxycycline-induced shRNA knockdown)
[3] = 2.5 µM, library screen: screen1, EWS-FLI1 expression: high (no doxycycline)
[4] = 2.5 µM, library screen: screen1, EWS-FLI1 expression: low (doxycycline-induced shRNA knockdown)
[5] = 0.25 µM, library screen: screen2, EWS-FLI1 expression: high (no doxycycline)
[6] = 0.25 µM, library screen: screen2, EWS-FLI1 expression: low (doxycycline-induced shRNA knockdown)
[7] = 2.5 µM, library screen: screen2, EWS-FLI1 expression: high (no doxycycline)
[8] = 2.5 µM, library screen: screen2, EWS-FLI1 expression: low (doxycycline-induced shRNA knockdown)

COc1cc2c(cc1OC)[C@@H]1C(=O)c3ccc4oc(C(C)C)cc4c3O[C@@H]1CO2
cell viability (log2) [1]: 0.0223
cell viability (log2) [2]: 0.0518
cell viability (log2) [3]: -0.307 (active)
cell viability (log2) [4]: -0.129

COc1cc2c(cc1OC)-c1c(oc3c4c(ccc3c1=O)OC(C(C)C)C4)CO2 (configuration not stated)
cell viability (log2) [1]: 0.0422
cell viability (log2) [2]: 0.0484
cell viability (log2) [3]: 0.122
cell viability (log2) [4]: 0.0221

COc1cc2c(cc1OC)C1C(=O)c3ccc(O)c(CC=C(C)C)c3OC1CO2 (configuration not stated)
cell viability (log2) [1]: 0.0263
cell viability (log2) [2]: 0.0494
cell viability (log2) [3]: 0.046
cell viability (log2) [4]: 0.0598

C=C(C)[C@H]1Cc2c(ccc3c2O[C@@H]2COc4cc(OC)c(OC)cc4[C@@H]2C3=O)O1
cell viability (log2) (0.025 µM, library screen: screen2, EWS-FLI1 expression: high (no doxycycline)): 0.0593
cell viability (log2) (0.025 µM, library screen: screen2, EWS-FLI1 expression: low (doxycycline-induced shRNA knockdown)): 0.0961
cell viability (log2) [1]: -1.71 (active)
cell viability (log2) [2]: -0.663 (active)
cell viability (log2) [5]: -0.962 (active)
cell viability (log2) [6]: -0.539 (active)
cell viability (log2) [3]: -2.87 (active)
cell viability (log2) [4]: -1.24 (active)
cell viability (log2) [7]: -2.41 (active)
cell viability (log2) [8]: -0.955 (active)
cell viability (log2) (25 µM, library screen: screen2, EWS-FLI1 expression: high (no doxycycline)): -3.79 (active)
cell viability (log2) (25 µM, library screen: screen2, EWS-FLI1 expression: low (doxycycline-induced shRNA knockdown)): -1.03 (active)

COc1cc2c(cc1OC)[C@H]1C(=O)c3ccc4c(c3O[C@H]1CO2)C[C@@H](C(C)C)O4
cell viability (log2) [1]: -1.56 (active)
cell viability (log2) [2]: -0.67 (active)
cell viability (log2) [3]: -2.2 (active)
cell viability (log2) [4]: -0.747 (active)

C=C(C)[C@H]1Cc2c(ccc3c(=O)c4c(oc23)COc2cc(OC)c(OC)cc2-4)O1
cell viability (log2) [1]: 0.0952
cell viability (log2) [2]: -0.0101
cell viability (log2) [3]: 0.0848
cell viability (log2) [4]: -0.0847

CCOP(=S)(OCC)SCn1c(=O)oc2cc(Cl)ccc21
cell viability (log2) [1]: 0.0867
cell viability (log2) [2]: 0.153
cell viability (log2) [3]: 0.166
cell viability (log2) [4]: 0.163

CCOCN(C(=O)CCl)c1c(C)cccc1CC
cell viability (log2) [1]: 0.105
cell viability (log2) [2]: 0.0121
cell viability (log2) [3]: 0.0903
cell viability (log2) [4]: -0.17

CC(=O)O[C@@H]1C2CC[C@@H]3C1(C[C@@H](O)[C@@]1(O)[C@@H](C[C@H](O)C1(C)C)[C@]3(C)O)C[C@@]2(C)O (some centres not stated)
cell viability (log2) [1]: 0.0646
cell viability (log2) [2]: 0.00107
cell viability (log2) [3]: 0.0644
cell viability (log2) [4]: 0.0594

COc1cc2occc2c2oc(=O)ccc12
cell viability (log2) [1]: 0.133
cell viability (log2) [2]: -0.00777
cell viability (log2) [3]: 0.146
cell viability (log2) [4]: 0.0199

CCOC(=O)CC(SP(=S)(OC)OC)C(=O)OCC (configuration not stated)
cell viability (log2) [1]: 0.0518
cell viability (log2) [2]: 0.0626
cell viability (log2) [3]: 0.101
cell viability (log2) [4]: 0.14

CN[C@@H]1[C@@H](O)[C@@H](O[C@@H]2[C@@H](O)[C@H](O[C@H]3O[C@H](CN)CC[C@H]3N)[C@@H](N)C[C@H]2N)OC[C@]1(C)O
cell viability (log2) [1]: 0.0502
cell viability (log2) [2]: -0.0312
cell viability (log2) [3]: 0.184
cell viability (log2) [4]: 0.0476

CC1(C)C2CC(=O)[C@]3(C)C(CC[C@@]4(C)[C@H](c5ccoc5)OC(=O)[C@H]5O[C@]543)[C@@]2(C)C=C[C@@H]1O (some centres not stated)
cell viability (log2) [1]: 0.0868
cell viability (log2) [2]: 0.0799
cell viability (log2) [3]: 0.177
cell viability (log2) [4]: 0.105

Oc1cc2c(cc1O)[C@H]1c3ccccc3CN[C@@H]1CC2
cell viability (log2) [5]: 0.0852
cell viability (log2) [6]: -0.0099
cell viability (log2) [7]: 0.117
cell viability (log2) [8]: 0.00998

CC(C)N(CCC(C(N)=O)(c1ccccc1)c1ccccn1)C(C)C (configuration not stated)
cell viability (log2) [1]: 0.118
cell viability (log2) [2]: 0.068
cell viability (log2) [5]: 0.102
cell viability (log2) [6]: 0.0965
cell viability (log2) [3]: 0.167
cell viability (log2) [4]: 0.146
cell viability (log2) [7]: 0.0737
cell viability (log2) [8]: 0.0918

O=S1OCC2C(CO1)C1(Cl)C(Cl)=C(Cl)C2(Cl)C1(Cl)Cl (configuration not stated)
cell viability (log2) [1]: 0.126
cell viability (log2) [2]: 0.0993
cell viability (log2) [3]: 0.0998
cell viability (log2) [4]: -2.97

COc1ccc(CCN)cc1O
cell viability (log2) [5]: 0.19
cell viability (log2) [6]: 0.105
cell viability (log2) [7]: 0.0411
cell viability (log2) [8]: 0.0823

CC1(C)C2C[C@@H](O)[C@]3(C)C(CC[C@@]4(C)[C@H](c5ccoc5)OC(=O)[C@H]5O[C@]543)[C@@]2(C)[C@@H](O)C[C@H]1O (some centres not stated)
cell viability (log2) [1]: 0.0675
cell viability (log2) [2]: 0.0959
cell viability (log2) [3]: 0.135
cell viability (log2) [4]: 0.0584

C[N+]1(C)[C@H]2CC(OC(=O)C(CO)c3ccccc3)C[C@H]1[C@H]1O[C@H]12 (some centres not stated)
cell viability (log2) [5]: 0.258
cell viability (log2) [6]: 0.0872
cell viability (log2) [7]: 0.133
cell viability (log2) [8]: -0.00973

CO[C@H]1[C@H](O)[C@H](O[C@H]2CC[C@@]3(C)[C@H](CC[C@@H]4[C@@H]3CC[C@]3(C)[C@@H](C5=CC(=O)OC5)CC[C@]43O)C2)O[C@@H](C)[C@@H]1O
cell viability (log2) [1]: 0.0843
cell viability (log2) [2]: 0.064
cell viability (log2) [3]: -4.02 (active)
cell viability (log2) [4]: -4.27 (active)

CO[C@H]1[C@H](O)[C@H](O[C@H]2CC[C@@]3(C=O)[C@H](CC[C@@H]4[C@@H]3CC[C@]3(C)[C@@H](C5=CC(=O)OC5)CC[C@]43O)C2)O[C@@H](C)[C@@H]1O
cell viability (log2) [1]: -3.17 (active)
cell viability (log2) [2]: -3.22 (active)
cell viability (log2) [3]: -3.52 (active)
cell viability (log2) [4]: -4.22 (active)

C[C@@H]1[C@H](O)[C@@H](C)/C=C/C=C/CC/C=C/C=C/C=C/C=C/C(O[C@H]2O[C@H](C)[C@@H](O)[C@H](N)[C@@H]2O)CC2O[C@](O)(CC(O)C(O)CCC(O)CC(O)CC(O)CC(=O)O[C@H]1C)CC(O)C2C(=O)O (some centres not stated)
cell viability (log2) (0.103 µM, library screen: screen3, EWS-FLI1 expression: high (no doxycycline)): 0.0278
cell viability (log2) (0.103 µM, library screen: screen3, EWS-FLI1 expression: low (doxycycline-induced shRNA knockdown)): 0.00627
cell viability (log2) [1]: 0.0655
cell viability (log2) [2]: 0.0679
cell viability (log2) (0.308 µM, library screen: screen3, EWS-FLI1 expression: high (no doxycycline)): 0.00683
cell viability (log2) (0.308 µM, library screen: screen3, EWS-FLI1 expression: low (doxycycline-induced shRNA knockdown)): 0.0137
cell viability (log2) (0.926 µM, library screen: screen3, EWS-FLI1 expression: high (no doxycycline)): 0.00828
cell viability (log2) (0.926 µM, library screen: screen3, EWS-FLI1 expression: low (doxycycline-induced shRNA knockdown)): 0.0539
cell viability (log2) [3]: 0.133
cell viability (log2) [4]: 0.104
cell viability (log2) (2.8 µM, library screen: screen3, EWS-FLI1 expression: high (no doxycycline)): -0.00919
cell viability (log2) (2.8 µM, library screen: screen3, EWS-FLI1 expression: low (doxycycline-induced shRNA knockdown)): 0.0174
cell viability (log2) (8.3 µM, library screen: screen3, EWS-FLI1 expression: high (no doxycycline)): 0.0134
cell viability (log2) (8.3 µM, library screen: screen3, EWS-FLI1 expression: low (doxycycline-induced shRNA knockdown)): 0.0644
cell viability (log2) (25 µM, library screen: screen3, EWS-FLI1 expression: high (no doxycycline)): 0.0075
cell viability (log2) (25 µM, library screen: screen3, EWS-FLI1 expression: low (doxycycline-induced shRNA knockdown)): 0.0194
